According to PubChem BioAssay (NCATS):
Values joined by “and” are separate entries in the source; they are usually repeats but may differ in a detail not shown here. Identical values can stand only once. Inconclusive results are not listed. Where a structure was tested more than once in an assay, its records may differ in their call. Active and inactive are the calls of the source. Unless noted, calls follow the shape of the dose curve; as a rule, active = well fitted curve in the direction sought with a large enough effect; inconclusive = small, poorly fitted or top-dose-only effect, or another doubt; inactive = no such curve, though single readings can be large; an effect the other way counts as inactive or inconclusive.

Legend:
[1] = Confirmation and Secondary Assay for Modulators of Hemoglobin Beta Chain Splicing at IVS2 654 locus (AID 910);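 also: per-well total GFP intensity by laser scanning cytometry after 2-day treatment; % of control where 0% means no effect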
Outline: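 HeLa cells stably carrying EGFP interrupted by mutant beta-globin IVS2-654 intron (CMV-driven) were treated with compound for 2 days at 37C; corrected splicing was scored as total peak GFP intensity per well (488 nm excitation, 500-520 nm emission).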

[2] = Confirmation and Secondary Assay for Modulators of Hemoglobin Beta Chain Splicing at IVS2 705 locus (AID 930);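 also: HeLa cells stably expressing the EGFP-705 splicing reporter; % of control where 0% means no effect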
Outline: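 Restored EGFP fluorescence after 2-day compound exposure reports splicing correction in IVS2-705 EGFP reporter HeLa cells; positive control was 500 nM splice-blocking PNA oligo. Signal measured as well total peak GFP intensity (488 nm excitation).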

[3] = qHTS Assay for Lipid Storage Modulators (AID 1519; calls by dose curve; as to activity change, negative = inhibition: % is scaled to controls: 0 for no effect and ±100 for the full control effect); conditions: Drosophila S3 cells, BODIPY lipid droplet/cell ratio, laser cytometry, cells loaded with oleic acid; for activity change, negative = inhibition: at 57.5 µM (top of the series)
Outline: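 Cells seeded at 5,000 per well were treated with compounds over a concentration series and loaded with oleic acid (400 uM, as added). Lipid droplet fluorescence (488 nm excitation, 500-530 nm channel) was read by laser-scanning cytometry and normalized to 20 uM Triacsin C.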

[4] = target: Ubiquitin carboxyl-terminal hydrolase 1 (Homo sapiens) (UniProt O94782); experiment: Inhibitors of USP1/UAF1: Pilot qHTS (AID 504865);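 also: rhodamine fluorescence freed from ubiquitin-rhodamine substrate followed over time; top concentration of the series differs between compounds; % is scaled to controls: 0 for no effect and ±100 for the full control effect; nearly all actives have a fitted effect of over 35% in size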
Chain of Ubiquitin carboxyl-terminal hydrolase 1 (Homo sapiens) (O94782 whole entry, looked up): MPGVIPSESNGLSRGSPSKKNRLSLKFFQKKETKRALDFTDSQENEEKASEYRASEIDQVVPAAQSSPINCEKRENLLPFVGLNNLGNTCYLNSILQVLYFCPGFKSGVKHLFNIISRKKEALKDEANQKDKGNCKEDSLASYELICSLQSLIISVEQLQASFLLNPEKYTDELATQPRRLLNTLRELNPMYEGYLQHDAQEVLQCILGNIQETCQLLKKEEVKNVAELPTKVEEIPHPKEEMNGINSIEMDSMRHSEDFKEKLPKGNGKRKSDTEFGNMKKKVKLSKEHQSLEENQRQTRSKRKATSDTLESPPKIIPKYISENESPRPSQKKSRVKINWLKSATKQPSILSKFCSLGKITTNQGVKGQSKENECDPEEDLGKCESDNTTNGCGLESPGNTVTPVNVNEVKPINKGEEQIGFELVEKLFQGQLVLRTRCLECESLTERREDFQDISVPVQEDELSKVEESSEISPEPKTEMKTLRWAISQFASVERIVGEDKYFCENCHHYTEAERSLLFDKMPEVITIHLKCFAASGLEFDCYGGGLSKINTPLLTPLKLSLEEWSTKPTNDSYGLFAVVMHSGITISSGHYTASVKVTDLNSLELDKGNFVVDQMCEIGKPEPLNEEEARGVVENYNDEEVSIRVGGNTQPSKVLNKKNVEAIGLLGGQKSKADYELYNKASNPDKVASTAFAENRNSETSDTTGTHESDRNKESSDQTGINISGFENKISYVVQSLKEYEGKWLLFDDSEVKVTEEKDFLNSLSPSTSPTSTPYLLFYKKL
Outline: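 1nM USP1/UAF1 + cpd, 15 min RT; start w/ Ub-Rho 150nM final; kinetic FL 480/540 nm, 6 reads q60 s. Buffer 50mM HEPES pH 7.8, 0.5mM EDTA, 1mM TCEP, 0.01% Tween-20, 0.1 mg/ml BSA.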

[5] = qHTS assay for small molecule antagonists of peroxisome proliferator-activated receptor delta signaling (AID 588535); conditions: HEK293T PPARd-UAS-bla, beta-lactamase FRET ratio, 18 h; 460 nm channel;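 also: cells co-treated with a PPAR-delta agonist as stimulator during compound exposure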
Outline: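 Compounds tested in titration on PPAR-delta-UAS-bla HEK293T cells grown in charcoal/dextran-stripped serum (2%); beta-lactamase activity read via CCF4 emission at 460 and 530 nm.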

[6] = target: Peroxisome proliferator-activated receptor gamma (Homo sapiens) (UniProt P37231); experiment: qHTS assay for small molecule agonists of peroxisome proliferator-activated receptor gamma signaling (AID 588536; active = well fitted curve in the direction sought with a large enough effect in the signal ratio, with a control signal flat, not every such curve was filed as active; the % refers to the signal ratio;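 also: 0% = DMSO basal wells and 100% = rosiglitazone at 2 µM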)
Chain of Peroxisome proliferator-activated receptor gamma (Homo sapiens) (P37231 whole entry, looked up): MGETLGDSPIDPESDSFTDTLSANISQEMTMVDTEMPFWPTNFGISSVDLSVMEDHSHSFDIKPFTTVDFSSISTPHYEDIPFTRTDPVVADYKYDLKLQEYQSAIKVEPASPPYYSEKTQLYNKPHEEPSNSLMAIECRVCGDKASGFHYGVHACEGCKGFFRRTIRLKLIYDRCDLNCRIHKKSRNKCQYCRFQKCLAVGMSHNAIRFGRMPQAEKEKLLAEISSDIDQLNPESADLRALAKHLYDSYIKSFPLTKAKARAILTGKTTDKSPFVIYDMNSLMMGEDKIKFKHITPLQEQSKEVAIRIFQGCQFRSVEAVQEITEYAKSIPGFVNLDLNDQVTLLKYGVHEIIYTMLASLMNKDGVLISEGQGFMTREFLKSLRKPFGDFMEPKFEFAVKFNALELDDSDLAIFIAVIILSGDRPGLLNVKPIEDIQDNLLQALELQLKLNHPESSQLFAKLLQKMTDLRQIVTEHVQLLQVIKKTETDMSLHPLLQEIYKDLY
Outline: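 This is an agonist-mode beta-lactamase reporter assay in HEK293 PPAR-gamma-UAS-bla cells with 1% charcoal/dextran FBS. Compound titrations ran 16 h at 37 C before CCF4 detection. EC50 and efficacy are Hill fits scaled to 2 uM rosiglitazone (100%) and DMSO basal.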

[7] = target: Vitamin D3 receptor (Homo sapiens) (UniProt P11473); experiment: qHTS assay for small molecule antagonists of vitamin D receptor signaling (AID 588541; calls by dose curve;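 also: receptor activated by calcitriol during compound treatment; % is scaled to controls: 0 for no effect and ±100 for the full control effect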)
Chain of Vitamin D3 receptor (Homo sapiens) (P11473 whole entry, looked up): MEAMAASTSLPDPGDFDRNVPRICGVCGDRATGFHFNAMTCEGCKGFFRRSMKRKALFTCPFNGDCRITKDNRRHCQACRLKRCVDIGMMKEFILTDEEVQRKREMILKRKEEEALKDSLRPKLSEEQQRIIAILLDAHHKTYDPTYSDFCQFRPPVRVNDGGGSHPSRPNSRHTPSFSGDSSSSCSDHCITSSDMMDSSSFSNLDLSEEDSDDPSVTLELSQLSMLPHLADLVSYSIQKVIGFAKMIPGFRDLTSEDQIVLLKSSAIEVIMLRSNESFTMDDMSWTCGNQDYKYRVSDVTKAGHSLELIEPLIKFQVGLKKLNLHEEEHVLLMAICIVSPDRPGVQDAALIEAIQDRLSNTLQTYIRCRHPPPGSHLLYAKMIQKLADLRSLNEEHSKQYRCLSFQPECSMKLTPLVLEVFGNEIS
Outline: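 VDR-UAS-bla HEK293T cells (2000/well, 2% charcoal-stripped FBS) were treated with titrated compounds plus 1-alpha,25-dihydroxyvitamin D3 (50 nM or 3 nM final) for 16 h at 37 C. CCF4 beta-lactamase fluorescence was read; Hill fits gave IC50.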

[8] = qHTS assay for small molecule agonists of retinoid X receptor alpha signaling (AID 588544); conditions: HEK293T RXRa-UAS-bla, beta-lactamase reporter, 18 h; 530 nm emission
[9] = qHTS assay for small molecule antagonists of retinoid X receptor alpha signaling (AID 588546; active = well fitted inhibition curve with a large enough effect in the signal ratio, with a control signal flat, not every such curve was filed as active; the % refers to the signal ratio;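 also: cells stimulated with 9-cis-retinoic acid as agonist; % is scaled to controls: 0 for no effect and ±100 for the full control effect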); conditions: HEK293T RXRa-UAS-bla, beta-lactamase ratio, antagonist mode; measured here: W530 green channel, cytotoxicity proxy
Outline: (§1)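 Beta-lactamase reporter inhibition, read as CCF4 fluorescence ratio (ex 405, em 460/530 nm) after 2 h at RT. HEK293T UAS-bla cells, 2500/well, were stimulated with 9-cis-RA at 500 or 100 nM final alongside test compound for 18 h at 37 C.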

[10] = target: Retinoic acid receptor RXR-alpha (Homo sapiens) (UniProt P19793); experiment: as above; conditions: HEK293T RXRa-UAS-bla, beta-lactamase ratio, antagonist mode
Chain of Retinoic acid receptor RXR-alpha (Homo sapiens) (P19793 whole entry, looked up): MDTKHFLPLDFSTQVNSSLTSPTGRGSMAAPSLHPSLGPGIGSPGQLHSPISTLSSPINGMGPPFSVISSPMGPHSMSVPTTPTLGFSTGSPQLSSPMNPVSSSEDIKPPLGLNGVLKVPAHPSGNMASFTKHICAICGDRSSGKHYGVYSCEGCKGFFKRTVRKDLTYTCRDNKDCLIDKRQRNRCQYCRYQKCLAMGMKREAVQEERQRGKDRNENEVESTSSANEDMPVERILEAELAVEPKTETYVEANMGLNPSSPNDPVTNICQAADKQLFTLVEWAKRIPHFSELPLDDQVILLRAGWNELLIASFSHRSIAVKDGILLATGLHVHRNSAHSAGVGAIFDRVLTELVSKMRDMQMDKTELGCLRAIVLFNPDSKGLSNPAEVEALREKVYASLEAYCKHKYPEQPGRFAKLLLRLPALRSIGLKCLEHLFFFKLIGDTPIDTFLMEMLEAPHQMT
Outline: as §1

[11] = qHTS assay for small molecule activators of the p53 signaling pathway (AID 651743; active = well fitted activation curve with a large enough effect in the signal ratio, not every such curve was filed as active; the % refers to the signal ratio; also: % of control where 0% means no effect); conditions: HCT-116 p53RE-bla, beta-lactamase FRET ratio, 16 h; activation: stronger effect = higher value
Outline: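 Here HCT-116 cells with an integrated p53-responsive beta-lactamase gene were incubated with compounds (16 hours, 37 C) after a 5-hour plating period; beta-lactamase activity was detected as fluorescence intensity via B/G FRET substrate.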

[12] = qHTS assay for environmental chemicals that activate the Aryl hydrocarbon Receptor (AhR) signaling pathway (AID 651777); conditions: 1A2-DRE human hepatoma cells, luciferase, 24 h; activation: stronger effect = higher value; also: % of control where 0% means no effect; nearly all actives have a fitted effect of over 15% in size
Outline: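 Luminescence (One-Glo, 30 min, room temperature) reports AhR-driven luciferase in stably transfected human hepatoma cells bearing DRE and CYP1A2 promoter. Cells (1,200/well) were treated with compound for 24 hr at 37 C in qHTS format.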

[13] = target: Peroxisome proliferator-activated receptor alpha (Homo sapiens) (UniProt Q07869); experiment: qHTS assay for small molecule agonists of the peroxisome proliferator-activated receptor alpha (PPARalpha) signaling pathway (AID 651778); conditions: PathHunter PPARalpha complementation, chemiluminescence, 6 h; stronger effect = higher value; also: % of control where 0% means no effect
Chain of Peroxisome proliferator-activated receptor alpha (Homo sapiens) (Q07869 whole entry, looked up): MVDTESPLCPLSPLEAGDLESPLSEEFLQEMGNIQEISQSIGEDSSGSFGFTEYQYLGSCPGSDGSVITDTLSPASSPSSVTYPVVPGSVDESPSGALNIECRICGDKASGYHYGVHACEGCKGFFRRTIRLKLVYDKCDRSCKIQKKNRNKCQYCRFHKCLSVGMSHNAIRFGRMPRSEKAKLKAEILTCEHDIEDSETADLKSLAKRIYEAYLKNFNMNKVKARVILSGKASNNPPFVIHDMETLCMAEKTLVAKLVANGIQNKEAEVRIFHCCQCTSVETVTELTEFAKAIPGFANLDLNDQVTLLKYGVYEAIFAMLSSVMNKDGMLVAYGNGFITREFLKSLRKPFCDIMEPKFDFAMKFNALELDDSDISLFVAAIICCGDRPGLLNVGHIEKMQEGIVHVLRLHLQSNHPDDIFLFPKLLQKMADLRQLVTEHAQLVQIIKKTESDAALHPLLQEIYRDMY
Outline: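 Cells plated at 2,000/well and held overnight at 37 C, 5% CO2, then compound added by pin tool for 6 hr; after PathHunter detection reagent and 60 min at room temperature, chemiluminescence from enzyme complementation was read.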

[14] = qHTS assay for small molecule agonists of the antioxidant response element (ARE) signaling pathway measured by Nrf2-dependant transcriptional activity - cell viability counter screen (AID 720653; active = well fitted curve in the direction sought with a large enough effect in the repeat runs; an effect the other way counts as inactive or inconclusive; also: % is scaled to controls: 0 for no effect and ±100 for the full control effect); conditions: ARE-bla HepG2 viability, CellTiter-Glo ATP luminescence, 16 h; stronger effect = lower value
Outline: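 ARE-bla HepG2 cells (2,000/well) rested 5 hrs at 37C/5% CO2, then exposed to compounds in DMSO for 16 hrs. Viability was read in the same wells as intracellular ATP by luminescence, 30 min at room temperature after reagent addition.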

[15] = qHTS assay for cell viability of HEK293 cells (AID 743288); conditions: ATP luminescence (CellTiter-Glo), 18 h; max response: stronger effect = lower value; also: % is scaled to controls: 0 for no effect and ±100 for the full control effect; nearly all actives have a fitted effect of over 50% in size
Outline: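 ATP luminescence (CellTiter-Glo) reports metabolically competent cell number after parental HEK293 cells, 2,000/well, were treated with DMSO-dissolved compounds for 18 h at 37 C; reagent incubation 30 min, room temperature.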

[16] = qHTS assay for cell viability of the p53RE-bla HCT-116 cell line (AID 743292); also: % is scaled to controls: 0 for no effect and ±100 for the full control effect; nearly all actives have a fitted effect of over 55% in size
Outline: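 ATP-based luminescent viability (CellTiter-Glo, 30 min RT) after 16 h compound treatment at 37 C of p53RE-bla HCT-116 cells, seeded at 4,000 cells/well and rested 5 h before dosing.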

[17] = target: Nuclear receptor subfamily 1 group I member 2 (Rattus norvegicus) (UniProt Q9R1A7); experiment: qHTS assay for small molecule activators of the rat pregnane X receptor (rPXR) signaling pathway (AID 651751; call rule not given here; also: 0% is about no effect); conditions: rPXR reporter cells, luciferase (One-Glo), 24 h
Chain of Nuclear receptor subfamily 1 group I member 2 (Rattus norvegicus) (Q9R1A7 whole entry, looked up): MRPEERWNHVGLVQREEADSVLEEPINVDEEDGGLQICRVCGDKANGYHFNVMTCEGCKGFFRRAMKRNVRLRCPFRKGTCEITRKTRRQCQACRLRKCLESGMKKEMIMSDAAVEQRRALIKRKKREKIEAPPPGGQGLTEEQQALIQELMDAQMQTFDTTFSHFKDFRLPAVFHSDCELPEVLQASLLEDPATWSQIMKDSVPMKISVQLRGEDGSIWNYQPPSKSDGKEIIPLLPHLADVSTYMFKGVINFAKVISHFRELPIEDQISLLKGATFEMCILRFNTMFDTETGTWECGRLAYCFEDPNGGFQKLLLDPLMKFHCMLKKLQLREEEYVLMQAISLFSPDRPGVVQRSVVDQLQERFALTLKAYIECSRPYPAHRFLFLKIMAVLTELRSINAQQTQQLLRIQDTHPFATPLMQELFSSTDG

[18] = target: Cytochrome P450 3A4 (Homo sapiens) (UniProt P08684); experiment: qHTS Assay for Inhibitors and Substrates of Cytochrome P450 3A4 (AID 884); also: nearly all actives have a fitted effect of over 50% in size; also: potency is read from the fitted curve at half-maximal effect
Chain of Cytochrome P450 3A4 (Homo sapiens) (P08684 whole entry, looked up): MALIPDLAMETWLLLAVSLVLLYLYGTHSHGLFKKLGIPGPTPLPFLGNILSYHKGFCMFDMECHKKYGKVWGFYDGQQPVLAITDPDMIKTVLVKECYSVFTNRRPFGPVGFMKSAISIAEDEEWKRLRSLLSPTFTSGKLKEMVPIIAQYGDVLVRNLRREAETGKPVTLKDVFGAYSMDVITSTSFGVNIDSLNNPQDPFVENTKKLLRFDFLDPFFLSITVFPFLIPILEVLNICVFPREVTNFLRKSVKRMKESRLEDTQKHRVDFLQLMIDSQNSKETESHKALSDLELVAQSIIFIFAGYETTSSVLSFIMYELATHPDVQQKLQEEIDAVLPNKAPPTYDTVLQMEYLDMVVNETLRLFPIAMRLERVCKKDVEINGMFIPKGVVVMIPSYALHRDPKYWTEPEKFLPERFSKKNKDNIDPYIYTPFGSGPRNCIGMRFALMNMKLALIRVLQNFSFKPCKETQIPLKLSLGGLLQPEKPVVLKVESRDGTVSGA
Outline: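 Luminescent readout of luciferin produced by CYP3A4 (20 nM) dealkylation of Luciferin-PPXE, 25 uM (its KM). NADPH-driven reaction ran 60 min at RT after 10 min compound preincubation; data scaled to 57 uM ketoconazole as 100% inhibition.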

[19] = target: Cytochrome P450 3A4 (Homo sapiens) (UniProt P08684); experiment: qHTS Assay for Activators of Cytochrome P450 3A4 (AID 885); also: nearly all actives have a fitted effect of over 65% in size
Outline: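 Luminescent readout of luciferin formed from 25 uM Luciferin-PPXE (KM level) by 20 nM CYP3A4 in 200 mM KPO4, with 60 min NADPH-driven reaction at room temperature after 10 min compound exposure. Ketoconazole (57 uM) defined 100% inhibition.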

[20] = measured here: cell count channel max response
[21] = measured here: lipid channel max response

Compound: CCS(=O)CCSP(=O)(OC)OC (stereo unspecified)
- Potency [1]: inactive
- Potency [2]: inactive
- activity change, negative = inhibition [3]: -0.0729% (inactive)
- max response [3, 20]: 0.72%
- max response [3, 21]: 3.47%
- Potency [4]: inactive
- max response [5]: 34.5%
- outcome [6]: inactive
- outcome [7]: inactive
- max response [8]: -13.5%
- max response [9]: -0.327%
- max response [10]: 8.07% (inactive)
- activation [11]: -0.772% (inactive)
- activation [12]: -0.491% (inactive)
- max response [13]: -0.0185% (inactive)
- max response [14]: -6.55% (inactive)
- max response [15]: -4.96% (inactive)
- Potency [16]: inactive
- max response [17]: -2.51% (inactive)

Compound: CC1C(=O)OC2C(O)C34C5OC(=O)[C@@]3(OC3OC(=O)[C@H](O)[C@]34C(C(C)(C)C)C5O)[C@]12O (stereo partly specified)
- Potency [18]: inactive
- Potency [1]: inactive
- Potency [2]: inactive
- activity change, negative = inhibition [3]: 0.291% (inactive)
- max response [3, 20]: 13.6%
- max response [3, 21]: 14.3%
- Potency [4]: inactive

Compound: CC1=C2CCC3C4CCC(=O)[C@@]4(C)CCC3[C@]2(C)CCC1=O (stereo partly specified)
- Potency [18]: 5.01 µM (active)
- Potency [19]: inactive
- Potency [1]: inactive
- Potency [2]: inactive
- activity change, negative = inhibition [3]: 7.19% (inactive)
- max response [3, 20]: 5.35%
- max response [3, 21]: 8.56%
- Potency [4]: inactive

Compound: CC(N)[C@@H](O)c1ccccc1 (stereo partly specified)
- Potency [18]: inactive
- Potency [1]: inactive
- Potency [2]: inactive
- activity change, negative = inhibition [3]: 6.04% (inactive)
- max response [3, 20]: 11.6%
- max response [3, 21]: 28.2%
- Potency [4]: inactive

Compound: O=C1CCCC2C3CC(CN12)C1CCCCN1C3 (stereo unspecified)
- Potency [18]: inactive
- Potency [1]: inactive
- Potency [2]: inactive
- activity change, negative = inhibition [3]: 6.45% (inactive)
- max response [3, 20]: 7.08%
- max response [3, 21]: 15%
- Potency [4]: inactive

Compound: O=C(CC[N+](=O)[O-])OCC1OC(O)C(OC(=O)CC[N+](=O)[O-])[C@@H](OC(=O)CC[N+](=O)[O-])C1OC(=O)CC[N+](=O)[O-] (stereo partly specified)
- Potency [18]: inactive
- Potency [1]: inactive
- Potency [2]: inactive
- activity change, negative = inhibition [3]: 3.27% (inactive)
- max response [3, 20]: 13%
- max response [3, 21]: 17.5%
- Potency [4]: inactive

Compound: COC1=CC23CCCN2CCc2cc4c(cc2C3C1O)OCO4 (stereo unspecified)
- Potency [18]: 31.6 µM (active)
- Potency [19]: inactive
- Potency [1]: inactive
- Potency [2]: inactive
- activity change, negative = inhibition [3]: 15.3% (inactive)
- max response [3, 20]: 26.5%
- max response [3, 21]: 52.2%
- Potency [4]: inactive

Compound: COc1cc(C2c3cc4c(cc3C(O)C3COC(=O)C23)OCO4)cc(OC)c1O (stereo unspecified)
- Potency [18]: 6.31 µM (active)
- Potency [19]: inactive
- Potency [1]: inactive
- Potency [2]: inactive
- activity change, negative = inhibition [3]: 7.14% (inactive)
- max response [3, 20]: -1.69%
- max response [3, 21]: 6.73%
- Potency [4]: inactive

Compound: COc1cc(C2c3cc4c(cc3C(OC(C)=O)[C@H]3COC(=O)C23)OCO4)cc(OC)c1OC (stereo partly specified)
- Potency [18]: inactive and 1.26 µM (active)
- Potency [19]: inactive
- Potency [1]: inactive
- Potency [2]: inactive
- activity change, negative = inhibition [3]: 0.38% (inactive) and 4.56% (inactive)
- max response [3, 20]: 26.1% and 10%
- max response [3, 21]: 22.6% and 16.4%
- Potency [4]: inactive

Compound: CC(=O)OC1C(=O)[C@]2(C)C(O)CC3OC[C@]3(OC(C)=O)C2[C@@H](OC(=O)c2ccccc2)[C@]2(O)CC(O)C(C)=C1C2(C)C (stereo partly specified)
- Potency [18]: inactive
- Potency [1]: inactive
- Potency [2]: inactive
- activity change, negative = inhibition [3]: 0.522% (inactive)
- max response [3, 20]: 3.27%
- max response [3, 21]: 6.64%
- Potency [4]: inactive
